{"source": "PubChem BioAssay AID1159580", "about": "(chemical genetic matrix, 2015)", "assay": "chemical genetic growth profiling, strain panel (AID 1159580);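 further: tested at 20 µM; growth read once vehicle control cultures reached saturation at 30 °C; 1 = growth at the plate median or of vehicle wells; lower values mean less growth of the strain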", "conditions": "growth OD", "note": "The whole screen tested about 5,500 compounds, of which about 2,000 (36%) were called active. Another 18% or so got no clear call; they are omitted. This is one part of the list. Values without a mark were called inactive. No stated cut-off is given here; in the data, active means normalized growth mostly below about 0.91 (no sharp cut-off); inconclusive means no clear call, values can overlap the other calls; inactive means mostly above about 0.92.", "data": [{"smiles": "N[C@H](Cc1cc(I)c(Oc2ccc(O)c(I)c2)c(I)c1)C(=O)O", "values": [{"measurement": "normalized growth", "setting": "S. cerevisiae deletion strains, locus YJR075W, strain HOC1, active compounds read low", "result": 1}, {"measurement": "normalized growth", "setting": "S. cerevisiae deletion strains, locus YKL009W, strain mrt4, active compounds read low", "result": 1.03}, {"measurement": "normalized growth", "setting": "S. cerevisiae deletion strains, locus YKL068W, active compounds read low", "result": 0.998}, {"measurement": "normalized growth", "setting": "S. cerevisiae deletion strains, locus YKL085W, strain MDH1 (second series), active compounds read low", "result": 0.991}, {"measurement": "normalized growth", "setting": "S. cerevisiae deletion strains, locus YKL085W, strain MDH1, active compounds read low", "result": 0.991}, {"measurement": "normalized growth", "setting": "S. cerevisiae deletion strains, locus YKL160W, strain elf1, active compounds read low", "result": 0.965}, {"measurement": "normalized growth", "setting": "S. cerevisiae deletion strains, locus YKL190W, strain CNB1, active compounds read low", "result": 1.01}, {"measurement": "normalized growth", "setting": "S. cerevisiae deletion strains, locus YKR001C, strain vps1, active compounds read low", "result": "0.862 (active)"}, {"measurement": "normalized growth", "setting": "S. cerevisiae deletion strains, locus YKR026C, strain gcn3, active compounds read low", "result": 0.999}, {"measurement": "normalized growth", "setting": "S. cerevisiae deletion strains, locus YKR091W, strain srl3, active compounds read low", "result": 0.998}, {"measurement": "normalized growth", "setting": "S. cerevisiae deletion strains, locus YLL001W, strain dnm1, active compounds read low", "result": 0.989}, {"measurement": "normalized growth", "setting": "S. cerevisiae deletion strains, locus YLL026W, active compounds read low", "result": 1}, {"measurement": "normalized growth", "setting": "S. cerevisiae deletion strains, locus YLL041C, strain sdh2, active compounds read low", "result": 1}, {"measurement": "normalized growth", "setting": "S. cerevisiae deletion strains, locus YLR027C, strain aat2, active compounds read low", "result": 0.968}, {"measurement": "normalized growth", "setting": "S. cerevisiae deletion strains, locus YLR039C, strain RIC1, active compounds read low", "result": 0.964}, {"measurement": "normalized growth", "setting": "S. cerevisiae deletion strains, locus YLR058C, strain SHM2, active compounds read low", "result": 1.01}, {"measurement": "normalized growth", "setting": "S. cerevisiae deletion strains, locus YLR102C, strain apc9, active compounds read low", "result": 0.996}, {"measurement": "normalized growth", "setting": "S. cerevisiae deletion strains, locus YLR113W, strain HOG1, active compounds read low", "result": 1.04}, {"measurement": "normalized growth", "setting": "S. cerevisiae deletion strains, locus YLR221C, strain rsa3, active compounds read low", "result": 0.945}, {"measurement": "normalized growth", "setting": "S. cerevisiae deletion strains, locus YLR258W, strain gsy2, active compounds read low", "result": 0.969}, {"measurement": "normalized growth", "setting": "S. cerevisiae deletion strains, locus YLR262C, strain YPT6 (second series), active compounds read low", "result": 0.938}, {"measurement": "normalized growth", "setting": "S. cerevisiae deletion strains, locus YLR262C, strain YPT6, active compounds read low", "result": 0.953}, {"measurement": "normalized growth", "setting": "S. cerevisiae deletion strains, locus YLR268W, strain sec22, active compounds read low", "result": 0.909}, {"measurement": "normalized growth", "setting": "S. cerevisiae deletion strains, locus YLR320W, strain mms22, active compounds read low", "result": 0.941}, {"measurement": "normalized growth", "setting": "S. cerevisiae deletion strains, locus YLR330W, strain CHS5, active compounds read low", "result": 1.04}, {"measurement": "normalized growth", "setting": "S. cerevisiae deletion strains, locus YLR342W, strain FKS1 (second series), active compounds read low", "result": 0.95}, {"measurement": "normalized growth", "setting": "S. cerevisiae deletion strains, locus YLR342W, strain FKS1, active compounds read low", "result": 0.994}, {"measurement": "normalized growth", "setting": "S. cerevisiae deletion strains, locus YLR357W, strain rsc2, active compounds read low", "result": 1}, {"measurement": "normalized growth", "setting": "S. cerevisiae deletion strains, locus YLR370C, strain arc18, active compounds read low", "result": 0.999}, {"measurement": "normalized growth", "setting": "S. cerevisiae deletion strains, locus YLR371W, strain rom2, active compounds read low", "result": 0.989}, {"measurement": "normalized growth", "setting": "S. cerevisiae deletion strains, locus YLR384C, strain iki3, active compounds read low", "result": 0.993}, {"measurement": "normalized growth", "setting": "S. cerevisiae deletion strains, locus YLR418C, strain cdc73, active compounds read low", "result": "0.77 (active)"}, {"measurement": "normalized growth", "setting": "S. cerevisiae deletion strains, locus YML016C, strain PPZ1, active compounds read low", "result": 0.997}, {"measurement": "normalized growth", "setting": "S. cerevisiae deletion strains, locus YML032C, strain rad52, active compounds read low", "result": 0.989}, {"measurement": "normalized growth", "setting": "S. cerevisiae deletion strains, locus YML120C, strain ndi1, active compounds read low", "result": 0.998}, {"measurement": "normalized growth", "setting": "S. cerevisiae deletion strains, locus YML124C, strain tub3, active compounds read low", "result": 0.997}, {"measurement": "normalized growth", "setting": "S. cerevisiae deletion strains, locus YMR058W, strain fet3, active compounds read low", "result": 0.988}, {"measurement": "normalized growth", "setting": "S. cerevisiae deletion strains, locus YMR078C, strain ctf18, active compounds read low", "result": 1.01}, {"measurement": "normalized growth", "setting": "S. cerevisiae deletion strains, locus YMR125W, strain sto1, active compounds read low", "result": 0.989}, {"measurement": "normalized growth", "setting": "S. cerevisiae deletion strains, locus YMR129W, active compounds read low", "result": 0.999}, {"measurement": "normalized growth", "setting": "S. cerevisiae deletion strains, locus YMR205C, strain PFK2, active compounds read low", "result": 0.88}, {"measurement": "normalized growth", "setting": "S. cerevisiae deletion strains, locus YMR223W, strain ubp8, active compounds read low", "result": 0.934}, {"measurement": "normalized growth", "setting": "S. cerevisiae deletion strains, locus YMR231W, strain pep5, active compounds read low", "result": 0.999}, {"measurement": "normalized growth", "setting": "S. cerevisiae deletion strains, locus YMR263W, strain SAP30, active compounds read low", "result": 1}, {"measurement": "normalized growth", "setting": "S. cerevisiae deletion strains, locus YMR307W, strain GAS1, active compounds read low", "result": 0.956}, {"measurement": "normalized growth", "setting": "S. cerevisiae deletion strains, locus YNL067W, strain RPL9B, active compounds read low", "result": 1.01}, {"measurement": "normalized growth", "setting": "S. cerevisiae deletion strains, locus YNL071W, strain lat1, active compounds read low", "result": "0.627 (active)"}, {"measurement": "normalized growth", "setting": "S. cerevisiae deletion strains, locus YNL128W, strain TEP1, active compounds read low", "result": 1.01}, {"measurement": "normalized growth", "setting": "S. cerevisiae deletion strains, locus YNL153C, strain GIM3, active compounds read low", "result": 0.998}, {"measurement": "normalized growth", "setting": "S. cerevisiae deletion strains, locus YNL183C, strain NPR1, active compounds read low", "result": 0.977}, {"measurement": "normalized growth", "setting": "S. cerevisiae deletion strains, locus YNL209W, strain ssb2, active compounds read low", "result": 1}, {"measurement": "normalized growth", "setting": "S. cerevisiae deletion strains, locus YNL233W, strain BNI4, active compounds read low", "result": 0.961}, {"measurement": "normalized growth", "setting": "S. cerevisiae deletion strains, locus YNL248C, strain rpa49, active compounds read low", "result": 0.986}, {"measurement": "normalized growth", "setting": "S. cerevisiae deletion strains, locus YNL250W, strain rad50, active compounds read low", "result": 0.988}, {"measurement": "normalized growth", "setting": "S. cerevisiae deletion strains, locus YNL271C, strain bni1, active compounds read low", "result": 0.989}, {"measurement": "normalized growth", "setting": "S. cerevisiae deletion strains, locus YNL298W, strain CLA4, active compounds read low", "result": 1}, {"measurement": "normalized growth", "setting": "S. cerevisiae deletion strains, locus YNL307C, strain MCK1, active compounds read low", "result": "0.613 (active)"}, {"measurement": "normalized growth", "setting": "S. cerevisiae deletion strains, locus YNL322C, strain KRE1 (second series), active compounds read low", "result": 1.02}, {"measurement": "normalized growth", "setting": "S. cerevisiae deletion strains, locus YNL322C, strain KRE1, active compounds read low", "result": 1.01}, {"measurement": "normalized growth", "setting": "S. cerevisiae deletion strains, locus YNR049C, strain mso1, active compounds read low", "result": 0.998}, {"measurement": "normalized growth", "setting": "S. cerevisiae deletion strains, locus YNR052C, strain pop2, active compounds read low", "result": 0.999}, {"measurement": "normalized growth", "setting": "S. cerevisiae deletion strains, locus YOL006C, strain TOP1, active compounds read low", "result": 0.942}, {"measurement": "normalized growth", "setting": "S. cerevisiae deletion strains, locus YOL012C, strain htz1", "result": 0.841}, {"measurement": "normalized growth", "setting": "S. cerevisiae deletion strains, locus YOL147C, strain pex11, active compounds read low", "result": 1}, {"measurement": "normalized growth", "setting": "S. cerevisiae deletion strains, locus YOR001W, strain rrp6, active compounds read low", "result": 1.01}, {"measurement": "normalized growth", "setting": "S. cerevisiae deletion strains, locus YOR061W, strain CKA2, active compounds read low", "result": 0.994}, {"measurement": "normalized growth", "setting": "S. cerevisiae deletion strains, locus YOR069W, strain VPS5, active compounds read low", "result": 1}, {"measurement": "normalized growth", "setting": "S. cerevisiae deletion strains, locus YOR070C, strain gyp1, active compounds read low", "result": 0.992}, {"measurement": "normalized growth", "setting": "S. cerevisiae deletion strains, locus YOR080W, strain dia2, active compounds read low", "result": 0.987}, {"measurement": "normalized growth", "setting": "S. cerevisiae deletion strains, locus YOR083W, strain WHI5, active compounds read low", "result": 0.965}, {"measurement": "normalized growth", "setting": "S. cerevisiae deletion strains, locus YOR106W, strain vam3, active compounds read low", "result": 0.935}, {"measurement": "normalized growth", "setting": "S. cerevisiae deletion strains, locus YOR136W, strain idh2, active compounds read low", "result": 0.97}, {"measurement": "normalized growth", "setting": "S. cerevisiae deletion strains, locus YOR144C, strain elg1, active compounds read low", "result": 0.994}, {"measurement": "normalized growth", "setting": "S. cerevisiae deletion strains, locus YOR184W, strain ser1, active compounds read low", "result": 0.889}, {"measurement": "normalized growth", "setting": "S. cerevisiae deletion strains, locus YOR231W, strain MKK1, active compounds read low", "result": 1.03}, {"measurement": "normalized growth", "setting": "S. cerevisiae deletion strains, locus YOR265W, strain rbl2, active compounds read low", "result": 0.993}, {"measurement": "normalized growth", "setting": "S. cerevisiae deletion strains, locus YOR270C, strain vph1, active compounds read low", "result": 0.953}, {"measurement": "normalized growth", "setting": "S. cerevisiae deletion strains, locus YOR290C, strain snf2, active compounds read low", "result": 0.983}, {"measurement": "normalized growth", "setting": "S. cerevisiae deletion strains, locus YOR316C, strain cot1, active compounds read low", "result": 1}, {"measurement": "normalized growth", "setting": "S. cerevisiae deletion strains, locus YPL051W, strain arl3, active compounds read low", "result": 0.95}, {"measurement": "normalized growth", "setting": "S. cerevisiae deletion strains, locus YPL055C, strain LGE1, active compounds read low", "result": 1}, {"measurement": "normalized growth", "setting": "S. cerevisiae deletion strains, locus YPL078C, strain atp4, active compounds read low", "result": 0.968}, {"measurement": "normalized growth", "setting": "S. cerevisiae deletion strains, locus YPL106C, strain sse1, active compounds read low", "result": 0.96}, {"measurement": "normalized growth", "setting": "S. cerevisiae deletion strains, locus YPL240C, strain hsp82, active compounds read low", "result": 0.982}, {"measurement": "normalized growth", "setting": "S. cerevisiae deletion strains, locus YPL241C, strain CIN2, active compounds read low", "result": 1.01}, {"measurement": "normalized growth", "setting": "S. cerevisiae deletion strains, locus YPL256C, strain CLN2, active compounds read low", "result": 1.05}, {"measurement": "normalized growth", "setting": "S. cerevisiae deletion strains, locus YPR119W, strain clb2, active compounds read low", "result": 0.998}, {"measurement": "normalized growth", "setting": "S. cerevisiae deletion strains, locus YPR141C, strain kar3, active compounds read low", "result": 1.01}, {"measurement": "normalized growth", "setting": "S. cerevisiae deletion strains, locus YPR163C, strain tif3, active compounds read low", "result": "0.909 (active)"}, {"measurement": "normalized growth", "setting": "S. cerevisiae deletion strains, locus YPR167C, strain met16, active compounds read low", "result": 1.01}, {"measurement": "normalized growth", "setting": "S. cerevisiae deletion strains, strain wtn01, active compounds read low", "result": 0.955}, {"measurement": "normalized growth", "setting": "S. cerevisiae strains, strain wild type, active compounds read low", "result": 1}]}]}
